± gives the standard deviation of the averaged measurements. About 5,400 targets were measured; listed, in parts, are those with the largest changes and a random draw of the rest.
Biological target: T1, UniProt Q92796-3|Q5JUW8|Q92796
T1 sequence (whole entry): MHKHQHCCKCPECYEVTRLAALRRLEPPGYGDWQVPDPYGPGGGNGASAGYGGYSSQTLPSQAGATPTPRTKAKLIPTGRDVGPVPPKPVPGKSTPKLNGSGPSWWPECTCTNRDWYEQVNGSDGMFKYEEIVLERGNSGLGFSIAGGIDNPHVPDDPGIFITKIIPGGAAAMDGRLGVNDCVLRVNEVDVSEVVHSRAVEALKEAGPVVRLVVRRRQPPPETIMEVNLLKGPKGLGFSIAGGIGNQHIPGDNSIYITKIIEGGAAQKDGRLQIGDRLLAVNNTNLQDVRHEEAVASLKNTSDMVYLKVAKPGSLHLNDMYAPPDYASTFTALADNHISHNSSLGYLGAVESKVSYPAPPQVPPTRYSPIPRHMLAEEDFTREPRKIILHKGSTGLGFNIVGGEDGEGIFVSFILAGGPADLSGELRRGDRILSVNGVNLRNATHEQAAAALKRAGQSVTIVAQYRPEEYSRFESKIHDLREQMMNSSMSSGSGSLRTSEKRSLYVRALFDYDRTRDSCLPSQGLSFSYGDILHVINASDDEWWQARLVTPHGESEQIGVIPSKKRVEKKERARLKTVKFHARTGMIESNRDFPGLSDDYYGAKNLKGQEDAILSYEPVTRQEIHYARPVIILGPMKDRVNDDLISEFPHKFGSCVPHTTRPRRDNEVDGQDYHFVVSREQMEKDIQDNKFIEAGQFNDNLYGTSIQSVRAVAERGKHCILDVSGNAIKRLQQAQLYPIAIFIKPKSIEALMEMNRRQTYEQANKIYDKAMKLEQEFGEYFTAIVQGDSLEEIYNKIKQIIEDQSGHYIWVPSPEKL
Assay: NP40-soluble protein abundance relative to vehicle (solubility fold change) (ratio); higher = more soluble protein in presence of GTP
In short: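 Data come from three independent experiments in which Dounce-homogenised Jurkat crude lysate was treated at eight concentrations from 0.1 to 10 mM. Treatment ran 10 min at room temperature and then 3 min at 37 °C, after which 0.8% NP40 and benzonase were added for 60 min at 4 °C before ultracentrifugation. The supernatant underwent TMT labelling and LC-MS/MS, and vsn-normalised intensities were expressed as fold change against the detergent-processed vehicle in each replicate.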

Nc1nc2c(ncn2[C@@H]2O[C@H](COP(=O)(O)OP(=O)(O)OP(=O)(O)O)[C@@H](O)[C@H]2O)c(=O)[nH]1 [guanosine triphosphate]
NP40-soluble protein abundance (concentration: 0.1mM): 1.15 ± 0.034 | NP40-soluble protein abundance (concentration: 0.5mM): 1.17 ± 0.023 | NP40-soluble protein abundance (concentration: 1mM): 1.17 ± 0.037 | NP40-soluble protein abundance (concentration: 2mM): 1.17 ± 0.038 | NP40-soluble protein abundance (concentration: 4mM): 1.13 ± 0.03 | NP40-soluble protein abundance (concentration: 6mM): 1.12 ± 0.07 | NP40-soluble protein abundance (concentration: 8mM): 1.18 ± 0.018 | NP40-soluble protein abundance (concentration: 10mM): 1.14 ± 0.037

Source: the supplement of paper PMC6411743
